The target of experiment [1] is T1, Ephrin type-B receptor 1 (Homo sapiens) (UniProt P54762).
T1 sequence (whole entry): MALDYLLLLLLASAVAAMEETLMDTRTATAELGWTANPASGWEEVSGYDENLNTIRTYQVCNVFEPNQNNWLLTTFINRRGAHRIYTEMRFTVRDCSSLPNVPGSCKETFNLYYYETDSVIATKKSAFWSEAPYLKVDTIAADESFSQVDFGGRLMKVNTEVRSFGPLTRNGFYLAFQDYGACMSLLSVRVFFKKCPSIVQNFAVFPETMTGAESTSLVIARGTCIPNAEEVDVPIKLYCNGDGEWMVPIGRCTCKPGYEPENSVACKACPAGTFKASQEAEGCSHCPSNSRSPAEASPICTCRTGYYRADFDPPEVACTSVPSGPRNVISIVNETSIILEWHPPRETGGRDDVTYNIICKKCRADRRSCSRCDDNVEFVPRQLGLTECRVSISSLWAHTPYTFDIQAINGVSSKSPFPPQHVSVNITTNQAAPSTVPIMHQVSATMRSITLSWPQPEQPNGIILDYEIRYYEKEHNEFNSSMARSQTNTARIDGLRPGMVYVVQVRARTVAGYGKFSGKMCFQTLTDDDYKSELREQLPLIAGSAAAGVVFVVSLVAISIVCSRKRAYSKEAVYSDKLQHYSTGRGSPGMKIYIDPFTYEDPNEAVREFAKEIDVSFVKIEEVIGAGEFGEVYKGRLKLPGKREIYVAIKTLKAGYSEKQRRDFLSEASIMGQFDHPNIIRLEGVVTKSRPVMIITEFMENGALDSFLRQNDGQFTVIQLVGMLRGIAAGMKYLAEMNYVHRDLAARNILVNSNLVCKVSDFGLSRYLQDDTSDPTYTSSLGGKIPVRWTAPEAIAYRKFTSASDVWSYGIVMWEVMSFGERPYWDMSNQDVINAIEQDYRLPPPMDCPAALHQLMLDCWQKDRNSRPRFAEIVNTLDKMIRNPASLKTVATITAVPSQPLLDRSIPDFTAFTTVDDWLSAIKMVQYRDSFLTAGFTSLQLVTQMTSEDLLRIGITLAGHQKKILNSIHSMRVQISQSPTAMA
The following applies: at 10 µM.

Experiment [2] has as its target T2, Ephrin type-B receptor 2 (Homo sapiens) (UniProt P29323).
T2 sequence (whole entry): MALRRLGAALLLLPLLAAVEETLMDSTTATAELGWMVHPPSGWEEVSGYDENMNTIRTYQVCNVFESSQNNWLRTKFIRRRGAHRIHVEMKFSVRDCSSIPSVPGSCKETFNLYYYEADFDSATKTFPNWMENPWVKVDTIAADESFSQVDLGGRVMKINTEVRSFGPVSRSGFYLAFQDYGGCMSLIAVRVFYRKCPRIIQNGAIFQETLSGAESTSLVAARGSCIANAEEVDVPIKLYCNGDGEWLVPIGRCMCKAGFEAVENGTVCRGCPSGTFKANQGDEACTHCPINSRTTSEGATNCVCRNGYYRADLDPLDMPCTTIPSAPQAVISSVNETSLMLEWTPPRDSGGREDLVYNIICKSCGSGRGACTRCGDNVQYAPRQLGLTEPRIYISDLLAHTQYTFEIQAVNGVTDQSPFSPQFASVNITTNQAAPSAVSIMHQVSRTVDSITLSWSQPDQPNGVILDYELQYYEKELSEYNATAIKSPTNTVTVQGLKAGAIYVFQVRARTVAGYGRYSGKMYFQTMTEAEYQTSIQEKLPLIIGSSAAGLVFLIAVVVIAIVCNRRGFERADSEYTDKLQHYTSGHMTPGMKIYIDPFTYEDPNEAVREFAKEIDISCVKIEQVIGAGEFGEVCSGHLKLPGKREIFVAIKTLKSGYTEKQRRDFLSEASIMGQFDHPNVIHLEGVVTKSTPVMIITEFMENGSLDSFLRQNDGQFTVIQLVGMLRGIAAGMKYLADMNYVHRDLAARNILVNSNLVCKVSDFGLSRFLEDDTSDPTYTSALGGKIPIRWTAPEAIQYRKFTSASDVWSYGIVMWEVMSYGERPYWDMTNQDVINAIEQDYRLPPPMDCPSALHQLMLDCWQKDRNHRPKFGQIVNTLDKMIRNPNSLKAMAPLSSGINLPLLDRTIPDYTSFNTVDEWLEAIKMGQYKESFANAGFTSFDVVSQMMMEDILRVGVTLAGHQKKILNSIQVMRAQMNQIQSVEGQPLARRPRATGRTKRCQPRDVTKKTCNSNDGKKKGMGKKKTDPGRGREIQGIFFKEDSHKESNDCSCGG
The following applies: at 1 µM.

In experiment [3] the target is T2, Ephrin type-B receptor 2 (Homo sapiens). Conditions: at 10 µM; call rule not given here.
The target in experiment [4] is T3, Ephrin type-B receptor 3 (Homo sapiens) (UniProt P54753).
T3 sequence (whole entry): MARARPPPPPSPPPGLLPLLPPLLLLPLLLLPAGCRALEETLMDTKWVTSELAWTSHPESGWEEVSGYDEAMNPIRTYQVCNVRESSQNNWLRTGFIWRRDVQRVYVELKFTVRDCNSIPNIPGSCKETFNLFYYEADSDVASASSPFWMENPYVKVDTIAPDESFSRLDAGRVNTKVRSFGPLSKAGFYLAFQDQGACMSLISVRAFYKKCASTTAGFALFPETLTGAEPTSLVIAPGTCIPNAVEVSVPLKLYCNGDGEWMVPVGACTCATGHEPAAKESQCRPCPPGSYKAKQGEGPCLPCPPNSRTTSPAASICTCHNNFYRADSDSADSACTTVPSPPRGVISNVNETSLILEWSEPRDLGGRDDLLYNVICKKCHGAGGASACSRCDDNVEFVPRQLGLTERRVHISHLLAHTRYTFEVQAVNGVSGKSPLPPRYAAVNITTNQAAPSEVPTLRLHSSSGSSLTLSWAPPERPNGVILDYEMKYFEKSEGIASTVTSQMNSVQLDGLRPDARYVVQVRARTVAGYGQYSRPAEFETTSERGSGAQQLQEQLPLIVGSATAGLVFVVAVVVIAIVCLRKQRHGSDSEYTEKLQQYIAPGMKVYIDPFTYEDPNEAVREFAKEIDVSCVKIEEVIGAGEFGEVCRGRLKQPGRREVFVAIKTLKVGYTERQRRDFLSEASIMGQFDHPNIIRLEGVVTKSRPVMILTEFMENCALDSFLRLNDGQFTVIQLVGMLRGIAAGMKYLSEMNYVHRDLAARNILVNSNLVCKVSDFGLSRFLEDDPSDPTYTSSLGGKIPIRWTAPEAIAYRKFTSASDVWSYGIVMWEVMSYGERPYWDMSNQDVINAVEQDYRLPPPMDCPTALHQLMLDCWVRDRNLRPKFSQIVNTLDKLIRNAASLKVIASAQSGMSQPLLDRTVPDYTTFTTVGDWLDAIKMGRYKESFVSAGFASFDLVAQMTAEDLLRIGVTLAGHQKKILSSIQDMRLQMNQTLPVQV
Conditions: at 1 µM.

For experiment [5], the target named is T3, Ephrin type-B receptor 3 (Homo sapiens). The following applies: at 10 µM.
Experiment [6] has as its target T4, Ephrin type-B receptor 4 (Homo sapiens) (UniProt P54760).
T4 sequence (whole entry): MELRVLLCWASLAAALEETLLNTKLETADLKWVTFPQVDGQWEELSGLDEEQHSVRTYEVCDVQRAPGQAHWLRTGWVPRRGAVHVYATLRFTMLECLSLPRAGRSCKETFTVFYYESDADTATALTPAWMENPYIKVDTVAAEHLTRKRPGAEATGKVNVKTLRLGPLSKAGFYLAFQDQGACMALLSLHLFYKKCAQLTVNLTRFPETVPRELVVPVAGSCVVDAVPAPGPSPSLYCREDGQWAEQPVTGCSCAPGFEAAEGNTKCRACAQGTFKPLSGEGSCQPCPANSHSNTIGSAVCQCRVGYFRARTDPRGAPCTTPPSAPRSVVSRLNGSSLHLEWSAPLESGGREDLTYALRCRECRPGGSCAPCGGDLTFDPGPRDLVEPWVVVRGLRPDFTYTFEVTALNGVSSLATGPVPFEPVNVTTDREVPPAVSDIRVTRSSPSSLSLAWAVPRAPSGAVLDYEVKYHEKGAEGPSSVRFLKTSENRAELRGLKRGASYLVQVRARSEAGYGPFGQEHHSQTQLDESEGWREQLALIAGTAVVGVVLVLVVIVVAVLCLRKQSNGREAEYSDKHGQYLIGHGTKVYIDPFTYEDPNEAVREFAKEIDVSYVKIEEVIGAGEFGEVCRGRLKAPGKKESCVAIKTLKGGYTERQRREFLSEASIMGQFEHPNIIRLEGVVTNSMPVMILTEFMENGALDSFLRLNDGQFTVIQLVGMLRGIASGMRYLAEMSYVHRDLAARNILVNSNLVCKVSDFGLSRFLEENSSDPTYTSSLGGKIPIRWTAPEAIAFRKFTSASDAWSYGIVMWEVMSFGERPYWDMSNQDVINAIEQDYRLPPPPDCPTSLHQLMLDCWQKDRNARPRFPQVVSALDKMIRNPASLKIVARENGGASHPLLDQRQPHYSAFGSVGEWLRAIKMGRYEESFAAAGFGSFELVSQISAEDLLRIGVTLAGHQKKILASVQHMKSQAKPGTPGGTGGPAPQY
Conditions: at 1 µM.

Experiment [7] concerns the target T4, Ephrin type-B receptor 4 (Homo sapiens). The following applies: at 10 µM.
Experiment [8] has as its target Receptor tyrosine-protein kinase erbB-4 (Homo sapiens) (UniProt Q15303). Conditions: at 1 µM.
Experiment [9] shares this target. The following applies: at 10 µM.
For experiment [10], the target named is Focal adhesion kinase 1 (Homo sapiens) (UniProt Q05397). The following applies: at 1 µM.
Chain of Focal adhesion kinase 1 (Homo sapiens) (Q05397 2-1052 limits assumed): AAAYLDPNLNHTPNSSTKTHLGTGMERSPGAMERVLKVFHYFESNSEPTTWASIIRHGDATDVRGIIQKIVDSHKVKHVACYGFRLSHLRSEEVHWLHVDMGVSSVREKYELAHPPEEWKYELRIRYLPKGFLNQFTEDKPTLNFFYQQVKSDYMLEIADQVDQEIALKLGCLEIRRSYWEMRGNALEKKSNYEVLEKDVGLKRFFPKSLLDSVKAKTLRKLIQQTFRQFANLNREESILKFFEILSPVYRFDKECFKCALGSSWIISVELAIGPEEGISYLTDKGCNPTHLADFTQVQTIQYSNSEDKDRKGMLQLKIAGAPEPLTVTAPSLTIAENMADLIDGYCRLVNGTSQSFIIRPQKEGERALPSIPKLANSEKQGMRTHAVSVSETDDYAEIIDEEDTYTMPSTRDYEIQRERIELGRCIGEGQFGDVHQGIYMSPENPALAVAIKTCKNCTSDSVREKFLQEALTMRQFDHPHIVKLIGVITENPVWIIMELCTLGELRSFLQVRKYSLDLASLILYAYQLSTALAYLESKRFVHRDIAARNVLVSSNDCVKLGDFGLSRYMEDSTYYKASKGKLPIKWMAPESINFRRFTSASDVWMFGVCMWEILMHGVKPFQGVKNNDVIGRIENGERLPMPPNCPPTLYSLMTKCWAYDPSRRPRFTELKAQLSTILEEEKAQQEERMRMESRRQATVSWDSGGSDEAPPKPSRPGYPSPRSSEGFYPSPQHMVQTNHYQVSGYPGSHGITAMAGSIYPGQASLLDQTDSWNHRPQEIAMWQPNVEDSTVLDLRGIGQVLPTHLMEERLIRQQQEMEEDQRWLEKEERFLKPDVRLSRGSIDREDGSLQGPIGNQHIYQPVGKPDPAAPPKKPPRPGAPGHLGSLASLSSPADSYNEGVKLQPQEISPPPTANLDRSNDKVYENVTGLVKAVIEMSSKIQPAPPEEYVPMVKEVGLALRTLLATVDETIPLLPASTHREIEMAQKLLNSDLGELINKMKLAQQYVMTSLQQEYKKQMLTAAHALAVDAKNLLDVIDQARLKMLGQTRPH

Chain of Receptor tyrosine-protein kinase erbB-4 (Homo sapiens) (Q15303 whole entry): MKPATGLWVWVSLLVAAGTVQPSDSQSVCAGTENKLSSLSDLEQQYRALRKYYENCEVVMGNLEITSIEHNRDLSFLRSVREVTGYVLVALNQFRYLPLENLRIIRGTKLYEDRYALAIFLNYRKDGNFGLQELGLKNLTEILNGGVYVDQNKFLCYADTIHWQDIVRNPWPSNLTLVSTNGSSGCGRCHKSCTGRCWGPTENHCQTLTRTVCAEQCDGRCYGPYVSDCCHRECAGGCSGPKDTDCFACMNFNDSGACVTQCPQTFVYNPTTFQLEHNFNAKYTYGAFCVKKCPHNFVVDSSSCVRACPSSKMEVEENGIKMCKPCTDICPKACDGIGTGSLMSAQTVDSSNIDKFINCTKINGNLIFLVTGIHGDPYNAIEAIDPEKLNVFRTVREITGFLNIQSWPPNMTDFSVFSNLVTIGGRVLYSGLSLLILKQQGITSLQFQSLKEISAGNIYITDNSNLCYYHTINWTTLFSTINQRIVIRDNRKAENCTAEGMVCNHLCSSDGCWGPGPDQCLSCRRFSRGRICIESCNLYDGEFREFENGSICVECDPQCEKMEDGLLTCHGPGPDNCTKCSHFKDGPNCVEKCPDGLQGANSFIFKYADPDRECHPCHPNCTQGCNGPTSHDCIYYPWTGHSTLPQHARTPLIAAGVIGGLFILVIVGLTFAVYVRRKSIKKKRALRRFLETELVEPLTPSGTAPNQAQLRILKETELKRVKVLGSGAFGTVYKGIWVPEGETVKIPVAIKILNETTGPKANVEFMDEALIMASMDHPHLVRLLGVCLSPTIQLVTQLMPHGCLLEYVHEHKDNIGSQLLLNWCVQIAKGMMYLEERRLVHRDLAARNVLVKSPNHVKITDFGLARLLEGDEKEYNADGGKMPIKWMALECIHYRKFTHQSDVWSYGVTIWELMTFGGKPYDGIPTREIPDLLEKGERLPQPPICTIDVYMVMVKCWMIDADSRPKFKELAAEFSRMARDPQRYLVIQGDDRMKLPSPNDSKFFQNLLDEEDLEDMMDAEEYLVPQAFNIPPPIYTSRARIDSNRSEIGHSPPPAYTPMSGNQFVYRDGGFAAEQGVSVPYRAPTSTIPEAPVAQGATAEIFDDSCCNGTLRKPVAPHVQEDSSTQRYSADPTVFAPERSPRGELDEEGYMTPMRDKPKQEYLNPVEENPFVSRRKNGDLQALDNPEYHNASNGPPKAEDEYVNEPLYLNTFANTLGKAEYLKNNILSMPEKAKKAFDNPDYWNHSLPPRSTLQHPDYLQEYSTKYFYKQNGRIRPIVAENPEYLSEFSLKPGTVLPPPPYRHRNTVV

The term residual activity denotes the signal under treatment as a percentage of the control signal. With `Nc1ccc2ncnc(NCCc3ccc(Oc4ccccc4)cc3)c2c1`, the residual activity in [1] is 96%; in experiment [2], 111%; in [3], 93%; in experiment [4], 105% (inactive); in [5], 98%; in [6] it was 96%. Also, the residual activity in [7] amounted to 98%; in [8], 33%; in [9], 2%; in experiment [10] it was 106%.
